For 9 compounds, Potency results are on record in PubChem BioAssay (NCATS).

Results filed as inconclusive are left out. Activity calls are given as the source filed them. Calls follow the shape of the dose curve; as a rule, active = well fitted cell-killing curve with a large enough effect; inconclusive = small, poorly fitted or top-dose-only effect, or effect the other way; inactive = no such curve, though single readings can be large or run the other way.
Potency is read from the fitted curve at half-maximal effect.

The test can be described thus: Quantitative High-Throughput drug screen in 47 multiple myeloma cell lines against the NCATS MIPE library collection: Karpas620_DSMZ cell viability assay (AID 1918959). Also: nearly all actives have a fitted effect of over 30% in size. As to conditions: Karpas620 myeloma viability, CellTiter-Glo ATP luminescence, 48 h; series mostly up to 45.8 µM. In short, it runs like this:
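We plated 500 myeloma cells per well, pinned in MIPE 4.0 compounds, and incubated for 48 hours at 37C. ATP was then quantified with CellTiter-Glo, with DMSO and media-only wells defining 100% and 0%.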
As to `COc1ccc2c(Oc3ccc(NC(=O)c4c(C)n(CC(C)(C)O)n(-c5ccccc5)c4=O)cc3F)ccnc2c1`, the Potency was 23.5 µM (active).

Consider `CC(C)(C)Cn1c(N)nc2ccc(-c3[nH]c(C(C)(C)C)nc3-c3ccc(F)cc3)nc21`, for which the Potency entry was “inactive”.

For the compound `COc1ccc2cc(-c3nc(-c4ccc(S(C)=O)cc4)[nH]c3-c3ccncc3)ccc2c1` (centres undefined), the Potency is 18.7 µM (active).

For `COC1CCC(N(C(=O)C2CCC(C)CC2)c2cc(C3=CCCCC3)sc2C(=O)O)CC1` (centres undefined), the Potency result is “inactive”.

On to `Nc1nc(F)nc2c1ncn2[C@@H]1O[C@H](COP(=O)(O)O)[C@@H](O)[C@H]1O`, for which the Potency is 18.7 µM (active).

For `Cc1cc(OCCCc2c(C(=O)O)n(Cc3cccnc3)c3c(-c4c(COc5ccc(N6CCN([S+](C)(=O)[O-])CC6)cc5)nn(C)c4C)cccc23)cc(C)c1Cl`, the Potency entry was “inactive”.

Consider `COc1ccc2c3c1OC1C[C@@H](O)C=C[C@@]31CCN(C)C2` (some centres undefined), for which the Potency entry is “inactive”.

For the compound `CO[C@H]1C[C@@H]2CC[C@@H](C)[C@@](O)(O2)C(=O)C(=O)N2CCCC[C@@H]2C(=O)O[C@H]([C@H](C)C[C@@H]2CC[C@H](OC(=O)C(C)(CO)CO)[C@H](OC)C2)CC(=O)[C@H](C)C=C(C)[C@@H](O)[C@@H](OC)C(=O)[C@H](C)C[C@H](C)C=CC=CC=C1C`, the Potency is 9.35 µM (active).

Take `CO[C@H]1C[C@@H]2CC[C@@H](C)[C@@](O)(O2)C(=O)C(=O)N2CCCC[C@@H]2C(=O)O[C@H]([C@@H](C)C[C@@H]2CC[C@H](O)[C@H](OC)C2)CC(=O)[C@H](C)C=C(C)[C@@H](O)[C@@H](OC)C(=O)[C@H](C)C[C@H](C)C=CC=CC=C1C`: the Potency was 16.6 µM (active).
